The text below walks through data of ChEMBL document CHEMBL3988442, “University of Dundee, Small-Polar-MMV Screening Library” (2021).

In all, about 48,000 compounds went through this assay and about 13,000 (27%) showed an effect of 50% or more. Some of the results follow.

The subject of the test is Wolbachia pipientis. The experiment in a line: Anti-Wolbachia Cell-Based Screen. To be noted: 5 µM. The class given is functional. Details: scale not given: in the data most compounds retested in dose-response had high values.
Turning to `Cc1cnc2n(c1=O)CC(C(=O)Nc1cccc3cccnc13)CS2` (centres undefined), the “Percent Effect” value was 0.1912%. Then `CCN(CC)c1ccc(C2C3=C(COC3=O)Nc3[nH]nc(C)c32)cc1` (centres undefined), with 4.109%; and `COCCN1CCN(Cc2ccc3nsnc3c2)[C@H]2CS(=O)(=O)C[C@H]21`, with 0.2231%.

Take `COc1ccc(S(=O)(=O)Nc2cccnc2-n2cncn2)c(C)c1`: the “Percent Effect” value was -3.562%. Turning to `Cc1nccn1C1CCCN(C(=O)c2ccc(N(C)C)nn2)C1` (centres undefined), the “Percent Effect” value was found to be 121.5%. Then `COc1ccc(-c2nc(CN3CCCC(OC)C3)c(C)o2)c(F)c1` (centres undefined), with 6.893%; and `CC(C)c1nc(C2CCCN(C(=O)c3ccnc(N(C)C)c3)C2)no1` (centres undefined), with -3.864%; and `CC1=C[C@@H](CN2CCOCC2)[C@H](C(C)C)C[C@H]1Cc1nnc(C)o1`, with -6.193%. Then `Cc1nn(C)c(C)c1C1CCCN1C(=O)CCCn1cccn1` (centres undefined), with 12.2%; and `O=C(O)C(F)(F)F.O=C(c1ccc(F)cc1)N1CCC2(CCN(Cc3ccccn3)C2=O)C1` (centres undefined), with 89.07%. As to `CN(C)CCN(C)S(=O)(=O)CC1CCOCC1`, the “Percent Effect” value is listed as 3.137%.

`O=C(c1ncc(F)cc1F)N1CCC(c2ncc[nH]2)CC1`: the “Percent Effect” value is recorded as 114.8%. Then `CC1CCCCN1CCNC(=O)c1ccn(-c2ccc(F)cc2)n1` (centres undefined), with 4.653%; and `CNc1cc(N2CCCC2CNCc2ccc(Cl)o2)ncn1` (centres undefined), with 6.692%. Then `Cc1ccc(Cc2cnc(C3CCNCC3)cn2)cc1.Cl`, with 94.42%. Then `O=C(N[C@@H]1C[C@H]2CC[C@@H]1C2)C1(Oc2ccc(Cl)cc2)CCNCC1`, with 5.083%.

Turning to `Cn1ccc(C(=O)N2C[C@@H]3OCCN(c4ncccn4)[C@@H]3C2)n1.O=C(O)C(F)(F)F`, the “Percent Effect” value turned out to be 98.93%.

`Cc1ccc(OCC(O)CN(C)CC(=O)Nc2cc(C)on2)c(C)c1` (centres undefined): the “Percent Effect” value is on record as 9.432%. Then `CN(C)c1ccc(C(=O)N(Cc2ccncc2)CC2CCCO2)nn1` (centres undefined), with -20.14%; and `CNC(=O)[C@H]1C[C@@H]2CN(C(=O)c3cnc(C)cn3)C[C@@H]2N1C`, with 18.09%; and `CC(C)N1CC(C(=O)NC(C)(C)CNC(=O)OC(C)(C)C)CC1=O` (centres undefined), with 16.31%. Then `Cc1noc([C@@H]2C[C@H]3OCC[C@H]3N(S(C)(=O)=O)C2)n1`, with 0.371%; and `Nc1nccc(N2CCC(Cc3ccccc3Cl)(C(=O)O)CC2)n1`, with -23.92%; and `CCOC(=O)c1sc(NC(=O)C(C)C)c(C#N)c1C`, with 157.4%. Regarding `O=C(CSC1CCc2ccccc2NC1=O)NCCc1ccco1` (centres undefined), the “Percent Effect” value is reported as 9.555%. Then `CN(CC(=O)N1CC(C)(C)[C@@](C)(O)C1)Cc1ccncc1`, with -6.458%; and `Cc1nc2c(c(NC3CC3)n1)CCN(C(=O)CCO)CC2.O=C(O)C(F)(F)F`, with -1.283%; and `Cn1ccnc1-c1noc(NCc2ccc(Cl)cc2)n1`, with 9.491%. In the case of `CC1CCc2nc(O)c(C(=O)NCCN(C)C)cc2C1` (centres undefined), the “Percent Effect” value is recorded as 7.628%.

With `c1ccc2sc(CN3CCCC3c3noc(C4CC4)n3)nc2c1` (centres undefined), the “Percent Effect” value was 1.502%. Then `O=C1NC2(CCN(C(=O)c3ccnnc3)CC2)CC1c1ccccc1` (centres undefined), with 95.48%; and `CC(C)(C(=O)NCCC(=O)O)c1cccc(Br)c1`, with -20.92%; and `CC(C)CN1CC(c2nc(C3CC3)n[nH]2)CC1=O` (centres undefined), with 4.423%. Then `CCN(C)S(=O)(=O)c1c(F)cc(NC(C)=O)cc1F`, with 15.35%; and `Cc1cc(-c2ccnn2C)nc(C2CCCN(S(C)(=O)=O)C2)n1` (centres undefined), with 122.2%. Then `Cc1cc(C)c2c(c1)C(NC(=O)CSCc1ccncc1)CCO2` (centres undefined), with 0.01106%. On to `O=C(NCC(O)c1ccoc1)Nc1cccs1` (centres undefined), for which the “Percent Effect” value was 112.3%. Then `Cc1cc(C)n(CC2CCCN2CC(=O)Nc2nnc(C)s2)n1` (centres undefined), with -4.484%. In the case of `CCCN(Cc1cccnc1)C(=O)C1CCS(=O)(=O)CC1`, the “Percent Effect” value is recorded as -18.37%. Then `CCOC1CCN(C(=O)NCc2ccc(C(=O)N(C)C(C)C)cc2)CC1`, with -14.18%; and `CC(CNC(=O)c1ccc(F)cc1Cl)N1CCCC1` (centres undefined), with 2.022%. Regarding `Cc1cccc2c1nc1n2[C@@H](CNC(=O)c2cncnc2)COC1`, the “Percent Effect” value is -4.11%.

`CNC(=O)c1cn2cc(-c3cccc(Cl)c3)n(CC=C(C)C)c(=O)c2n1`: the “Percent Effect” value was found to be 3.943%. Then `Cc1nc(CNCC2CCCN(C(=O)OC(C)(C)C)C2)cs1` (centres undefined), with 4.206%; and `COCC1c2nnn(CC3CC3)c2CCN1C(=O)c1cc(C)[nH]c1C` (centres undefined), with -16.52%. Then `COCCCC(=O)N(C)c1ccc(F)c(Cl)c1`, with -0.2217%; and `FC(F)(F)Oc1ccc(-c2c[nH]c([C@@H]3COCCN3)n2)cc1`, with -3.996%.

Consider `COC(=O)c1cc(NC2CCN(CC(F)(F)F)C2=O)ccc1C` (centres undefined), for which the “Percent Effect” value was 1.107%. `CC1(C)CCN1C(=O)c1cc(F)cc2[nH]cnc12`: the “Percent Effect” value is recorded as 96.75%. Then `Cc1nc2cc(-c3nccn3C)nn2c(N2CCCC(CO)C2)c1C` (centres undefined), with 68.35%; and `O=C(O)C(F)(F)F.O=C(O)C(F)(F)F.O=C(O)C(F)(F)F.c1cncc(CN2CCCC3(COCCN(c4cnccn4)C3)C2)c1` (centres undefined), with -4.353%; and `Cc1cccc(C(C(=O)N(C)Cc2ccon2)N(C)C)c1` (centres undefined), with 3.369%. Then `CCOCCNC(=O)c1cccc(S(=O)(=O)NC[C@@H]2C[C@H](F)CN2)c1`, with -1.824%. Then `O=C1CNc2ncnc(Nc3cnn(Cc4ccc(F)cc4)c3)c2N1`, with 101.7%. For `CN(C)C(=O)N1CCC(c2nc3ccc(-c4ccccc4)cn3n2)CC1`, the “Percent Effect” value is given as 107%. Then `Nc1cc(-c2nccnc2N2CCCC2)c2cc[nH]c2n1`, with 67.22%; and `O=C(NCC(O)COc1ccc(F)cc1)C1(c2ccc(F)cc2)CC1` (centres undefined), with 2.033%; and `Cc1ccc2cc(C(=O)N3CCC(O)(C(F)(F)F)CC3)ccc2n1`, with 14.37%. For `CN1CCN(Cc2ccc(Cl)cc2)CC1C(=O)O` (centres undefined), the “Percent Effect” value was found to be 102.4%. Then `CC(C)(C)C(=O)N1CCCc2c(cnn2-c2ccccc2)C1`, with 70.74%; and `Cc1nc(CNCC2Cn3nncc3CO2)cs1.O=C(O)C(F)(F)F` (centres undefined), with 95.04%. Then `CC(C)OC(=O)N1CCC(c2nnc(Cn3ccnc3)n2C)CC1`, with 96.34%; and `Cc1cccc(OC2CCN(C(=O)NCCn3ccnc3)CC2)c1C`, with -9.4%. Then `COC(=O)C1(C)CCN(C(=O)NCCc2c(C)[nH]c3ccccc23)C1` (centres undefined), with -5.132%; and `Cc1nc(CN2CCCC2c2c(C)nn(C)c2Cl)no1` (centres undefined), with -6.071%. `Cc1nc(CSc2nc(=O)ccn2C(C)C)cs1`: the “Percent Effect” value is recorded as -10.57%. Regarding `CC[C@H]1CN(S(=O)(=O)c2ccccc2)CC[C@H]1CC(=O)O`, the “Percent Effect” value worked out at 3.953%. Then `CCn1ccnc1CN1CCN(C(C)C(=O)N2CCC(C)CC2)CC1` (centres undefined), with 15.17%; and `CN(Cc1nc(-c2ccccc2)no1)C(=O)CNS(C)(=O)=O`, with -1.951%.

As for `O=c1[nH]c(NC2CCCC2)nc2nccc(-c3cccs3)c12`, the “Percent Effect” value is -0.1995%.

Turning to `Cc1cnn(CCCNC(=O)NC(C)C(=O)Nc2ccccc2)c1` (centres undefined), the “Percent Effect” value came to 105.3%. Then `CN(C)[C@H]1C[C@@H](Cc2cc(-c3ccc(F)cc3)on2)C1(C)C`, with -8.527%. Then `COc1cccc(-c2noc(-c3ccc(NCC(C)C)nc3)n2)c1OC`, with -21.63%.

Turning to `O=C(CC1CCN(c2cccnn2)CC1)NC1CCOCC1`, the “Percent Effect” value is 83.52%. Then `O=C(CC1CCN(c2cccnn2)CC1)Nc1cccnc1`, with 90.02%; and `COCC1CN(C(=O)Cc2cccs2)Cc2c1cnn2C` (centres undefined), with -7.933%. Then `Cc1cnn(CCNCc2cc(=O)n3cc(Cl)ccc3n2)c1`, with -2.605%; and `CN(CCOCC(F)(F)F)CC1CCN(CCO)CC1`, with -6.866%. In the case of `O=S(=O)(N1CCOCC1)N1CCOC(CCCc2ccccc2)C1` (centres undefined), the “Percent Effect” value was determined as 5.354%.

Take `CCc1ccc(CN2C[C@@H]3COC[C@H](NS(C)(=O)=O)[C@@H]3C2)o1.O=C(O)C(F)(F)F`: the “Percent Effect” value amounted to 136.7%. Then `CCOc1cc(CNc2cc(-c3nc(C)no3)ccn2)ccc1OC`, with -0.8232%; and `CCc1cc(NC2CCN(S(C)(=O)=O)CC2)n2nc(C)c(C)c2n1`, with -8.298%.

For `CN1[C@H](CN2CCCC2)C[C@@H]2CN(C(=O)c3cnccn3)CC[C@@H]21`, the “Percent Effect” value worked out at 120.7%. As for `CC(C)(N)CN1CCC(c2nnc(CN3CCCC3)n2C2CC2)CC1`, the “Percent Effect” value was determined as -7.57%. Consider `CN1CCN([C@@H]2CN(C(=O)c3cc4ccc(F)cc4[nH]3)C[C@H]2O)CC1`, for which the “Percent Effect” value is 68.22%.

Turning to `COCCNC(=O)C(C)n1nc(-c2ccc(C)o2)cc(N)c1=O` (centres undefined), the “Percent Effect” value came to 104.7%. Regarding `Cc1cc2c(cc1Cl)C=CC1(CCN(CC(=O)N3CCCC3)CC1)O2`, the “Percent Effect” value was 122.5%. Then `CS(=O)(=O)CCCC(=O)N1CCN(CC2CC2)c2ccccc21`, with -17.42%. Then `Cn1cccc1C(CNC(=O)COc1ccc(Cl)cc1Cl)N1CCCC1` (centres undefined), with -0.05475%; and `Cc1ccc(N(C)S(=O)(=O)c2cc(C(=O)O)cs2)cc1`, with 139%. Then `Cc1n[nH]c(C2CN(C(=O)c3csnn3)CCO2)n1` (centres undefined), with -23.45%; and `CN(CCNC(=O)N1CCCC1)C(=O)OC(C)(C)C`, with -14.2%; and `Cn1cc(CN2CCCn3cnc(CN4CCCC4=O)c3C2)cn1`, with -11.95%.

Turning to `CN(C)C(=O)N1CCC[C@]2(C(=O)N(C)C)CN(c3ccccn3)C[C@@H]2C1.O=C(O)C(F)(F)F`, the “Percent Effect” value worked out at 123.8%. Then `CC(C)(C)c1nc(CN2CCC3(CCCO3)CCC2=O)no1` (centres undefined), with -4.31%; and `Cc1ccc2nc(C3CCCN3Cc3cccc(CCN)c3)[nH]c2c1` (centres undefined), with -6.155%. Then `COCCN(Cc1coc(-c2cccc(Cl)c2)n1)C1CC1`, with 9.963%; and `NCc1cnn(-c2ccccc2C(=O)N2CCCC(C(N)=O)C2)c1` (centres undefined), with 94.05%; and `Cc1ccc(N2CC3(COCCN(Cc4ccncc4)C3)OCC2=O)s1.O=C(O)C(F)(F)F.O=C(O)C(F)(F)F` (centres undefined), with 7.716%.

With `CC(=O)N1CCC(n2nccc2-c2cnc(NCCO)nc2)CC1`, the “Percent Effect” value is 90.32%.

As for `Cc1nnc(CN(C)CC(=O)N2CCCC(C(F)(F)F)C2)n1C` (centres undefined), the “Percent Effect” value is reported as -17.87%.

Regarding `CCc1cnc2c(c1NCc1ccncc1)c(=O)n(C)c(=O)n2C`, the “Percent Effect” value is recorded as -11.7%. Then `O=C(O)C(F)(F)F.O=C(c1ccc2[nH]ccc2c1)N1Cc2nc(CN3CCCCC3)oc2C1`, with -9.773%.

Take `COc1ccnc(NC(=O)c2ccsc2)c1`: the “Percent Effect” value is reported as -4.666%.
